E-sel TNF inh = E-selectin induction blockers in HUVEC – imaging, immunofluorescence, high content, primary screen; 120,000 tested, 0.71% active; inhibition, % at 2 µM; HUVEC TNFa-induced E-selectin immunofluorescence;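 active = inhibition above the batch mean plus 3 SD, and confirmed as a hit on visual image review, cut at about 43% in these data; inconclusive = passes the inhibition cutoff but fails visual image review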;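 note: 0% = TNF-stimulated DMSO wells and 100% = unstimulated control wells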
CYP2C9 inhib = blockers of cytochrome P450 2C9 activity – biochemical, luminescence, ADME assay, primary screen; P11712; CYP2C9 Supersomes, luciferin-H conversion; inhibition, % at 5 µM; 96,000 tested, 20% active;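 active = blocking of liver enzyme CYP2C9 beyond about 50% at 5 µM, limit read from the data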
Target sequence (P11712 whole entry, looked up): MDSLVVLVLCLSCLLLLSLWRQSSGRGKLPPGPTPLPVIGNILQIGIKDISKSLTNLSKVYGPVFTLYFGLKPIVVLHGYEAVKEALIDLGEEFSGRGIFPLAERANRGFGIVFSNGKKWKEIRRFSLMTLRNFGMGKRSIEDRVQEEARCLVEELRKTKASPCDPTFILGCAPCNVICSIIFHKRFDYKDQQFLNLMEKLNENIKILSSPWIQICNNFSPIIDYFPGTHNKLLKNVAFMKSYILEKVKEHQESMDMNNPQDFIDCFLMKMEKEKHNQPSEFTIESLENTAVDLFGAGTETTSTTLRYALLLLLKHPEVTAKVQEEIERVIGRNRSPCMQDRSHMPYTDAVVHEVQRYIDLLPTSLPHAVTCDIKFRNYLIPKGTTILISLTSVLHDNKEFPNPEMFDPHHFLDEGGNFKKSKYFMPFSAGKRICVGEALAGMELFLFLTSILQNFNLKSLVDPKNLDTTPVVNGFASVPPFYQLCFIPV
CYP2C19 inh = blockers of cytochrome P450 2C19 activity – biochemical, luminescence, ADME assay, primary screen. P33261. CYP2C19 Supersomes, luciferin-H EGE luminescence, 30 min. inhibition, % at 5 µM. 96,000 tested, 21% active. AID 778, 2007;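 active = CYP2C19 inhibition above a set limit at 5 µM in the primary screen, cut at about 50% in these data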;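 note: plate controls were negative control wells for no effect and 2.5 mM tranylcypromine positive control for full effect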
cytoskel mod = modifiers of F-actin cytoskeleton organization, primary screen, imaging, HUVEC, phalloidin staining, high-content imaging | 91,000 tested, 0.18% active | inhibition, % at 2 µM | HUVEC TNFa F-actin phalloidin imaging;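 active = inhibition above the batch mean plus 3 SD and confirmed as a hit by visual image inspection, cut at about 30% in these data, passing the limit was not always enough; inconclusive = above the inhibition threshold but rejected on visual inspection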
CYP2C9 act = human CYP2C9 activators, primary screen, biochemical, luminescence | Cytochrome P450 2C9 (Homo sapiens), P11712 | recombinant CYP2C9, luciferin-H conversion; hits give high values; factor 1 = untreated enzyme, 0 = blocked | activation factor at 5 µM | 96,000 tested, 1.4% active | AID 1024, 2008;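 active = activation factor of 2 or more for CYP2C9 at a 5 µM dose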;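 note: 0 = sulfaphenazole-blocked wells and 1 = vehicle-only wells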
CYP2C19 activ = human CYP2C19 activators, primary screen, biochemical, luminescence. Cytochrome P450 2C19 (Homo sapiens), P33261. recombinant CYP2C19, luciferin-H EGE luminescence; hits give high values; 0 = fully inhibited enzyme, 1 = untreated enzyme. activation factor at 5 µM. 96,000 tested, under 10 active;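 active = activation factor of at least 2 at 5 µM in the primary screen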;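 note: 0 = wells with 2.5 mM tranylcypromine and 1 = vehicle-only wells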
Active calls of the source: *; ? = inconclusive; nt = not tested or not shown. In the library only some 22% were active in any assay of this set; here they are far more common.

SMILES	E-sel TNF inh	CYP2C9 inhib	CYP2C19 inh	cytoskel mod	CYP2C9 act	CYP2C19 activ
O=C(NCC1CCCO1)c1csc2c1CCCC2 (stereo not given)	13	-47	0	3	1.5	1
CCOC(=O)c1ccc(S(=O)(=O)Nc2ccc3cn[nH]c3c2)cc1	nt	94*	16	24	0.1	0.8
CCCCCCn1c(C)nc2c(c1=O)c1nc3ccccc3nc1n2/N=C/c1ccco1	16	74*	2	-4	0.3	1
CC(=O)Nc1ccc(S(=O)(=O)N2CCN(CCCOc3ccccc3Cl)CC2)cc1	-2	48	68*	-12	0.5	0.3
COC1C/C(=N\O)C2OC(c3ccccc3)OCC2O1 (stereo not given)	6	nt	nt	nt	nt	nt
CCOC(=O)c1cc(C(=O)NN)c(C)nc1C	18	nt	nt	nt	nt	nt
O=C(COc1ccccc1)N/N=C/c1cc2c(cc1[N+](=O)[O-])OCO2	3	38	23	11	0.6	0.8
O=C(NCN1CCN(c2ccccc2F)CC1)c1cccnc1	-7	2	34	-10	1	0.7
COc1cccc(-c2cc3nc(-c4ccccc4)cc(N4CCC5(CC4)OCCO5)n3n2)c1	-16	55*	34	-22	0.4	0.7
CNc1oc(Cc2cccc3ccccc23)nc1C#N	nt	34	96*	19	0.7	0
Cc1c(OCC(=O)OC(C)(C)C)ccc2c3c(c(=O)oc12)CCC3	1	2	15	-14	1	0.8
CC(C)(C)c1ccc(C2(C)NC(=O)N(CC(=O)Nc3ccc4c(c3)OCO4)C2=O)cc1 (stereo not given)	12	40	17	0	0.6	0.8
c1ccc(-n2nnnc2OCCOc2nnnn2-c2ccccc2)cc1	-5	34	46	-12	0.7	0.5
O=C(NNC(=O)c1ccccc1-n1cccc1)c1ccc(Cl)cc1	54*	-78	-1	nt	1.8	1
O=C1NCCCC1C(=O)N1CCN(C(=O)c2ccco2)CC1 (stereo not given)	34	-16	5	nt	1.2	1
Brc1ccc(-c2cn3cccnc3n2)cc1	-9	5	5	-7	1	1
CCCCOc1cccc(-c2nnc(NC(=O)CSc3ccc(C)cc3)s2)c1	-6	nt	nt	nt	nt	nt
Cc1cc(O)c(C(C)C)cc1NC(=O)c1ccc(Cl)cc1	-37	3	49	-5	1	0.5
O=C(CN1CCOc2ccccc21)NC1CCCCCCC1	2	nt	nt	-7	nt	nt
c1ccc2c(c1)OCC(c1nnc3sc(-c4ccc5c(c4)OCO5)nn13)O2 (stereo not given)	1	84*	65*	-1	0.2	0.3
CN(C)S(=O)(=O)c1cccc(C(=O)N2CCN(Cc3ccccc3)CC2)c1	2	4	53*	-11	1	0.5
CCn1c(=O)cc(SCC(=O)N2CCC(C)CC2)c2ccccc21	28	-170	38	-18	2.7*	0.6
COCC(=O)NCCc1nc2ccccc2[nH]1	-13	5	0	nt	0.9	1
O=C(Nc1ccccc1Sc1ccccc1)C1CCCO1 (stereo not given)	-1	25	69*	-2	0.8	0.3
O=C(CSc1nnc(SCC(=O)NCc2ccc3c(c2)OCO3)s1)NCc1ccc2c(c1)OCO2	9	3	-1	2	1	1
SMILES	E-sel TNF inh	CYP2C9 inhib	CYP2C19 inh	cytoskel mod	CYP2C9 act	CYP2C19 activ
CCCCC1CC(CSc2ncn[nH]2)OC1=O (stereo not given)	nt	22	80*	-8	0.8	0.2
CCN1C(=O)c2cccc3c(NC(=O)c4ccc(S(=O)(=O)N5CCOCC5)cc4)ccc1c23	nt	74*	38	-4	0.3	0.6
Cc1cccc(OCC(=O)Nc2ccccc2N2CCCCC2)c1	2	65*	85*	-4	0.3	0.1
Cc1ccc(C)c(N2CCN(c3nnnn3-c3ccccc3)CC2)c1	14	91*	99*	1	0.1	0
O=C(CN(C(=O)c1ccccc1Cl)C1CCCCC1)Nc1ccc(Cl)c([N+](=O)[O-])c1	18	75*	25	16	0.2	0.7
O=C(Cc1ccc(S(=O)(=O)N2CCCCC2)s1)Nc1ccc(F)cc1F	11	nt	nt	nt	nt	nt
Cc1cccc(NC2=C(Cl)C(=O)OC2OC(C)C)c1 (stereo not given)	-24	nt	nt	nt	nt	nt
Cc1ccc(-c2ncccc2OC(=O)C23CC4CC(CC(C4)C2)C3)cc1	38	-9	-6	20	1.1	1.1
COc1ccccc1C(=O)NCCCn1cc(Br)c(C)n1	1	21	73*	-4	0.8	0.3
Cc1sc(NC(=O)CN(C)C2CCCCC2)nc1-c1ccc2c(c1)CCN2S(=O)(=O)c1ccccc1	-25	28	15	-16	0.7	0.9
O=S(=O)(Nc1ccc(F)cc1)c1ccc(NC(=S)Nc2ccccc2)cc1	-1	86*	57*	-5	0.1	0.4
Cc1cc(Br)cc2c(C(=O)Nc3c(C)n(C)n(-c4ccccc4)c3=O)cc(-c3cccs3)nc12	-14	76*	38	-17	0.2	0.6
COc1ccc(C(=O)Nn2c(SCC(=O)c3ccc(Cl)cc3)nc3ccccc3c2=O)cc1	-10	82*	25	-33	0.2	0.8
COC(=O)c1cc(NCc2cccs2)ccc1N1CCOCC1	nt	64*	77*	-2	0.4	0.2
CN(C)C(=O)CSc1nc(SCC(=O)N(C)C)n(-c2ccccc2)n1	3	2	8	0	1	0.9
Cc1csc2nc(CNS(=O)(=O)c3ccc4c(c3)CCCC4)cn12	nt	-103	54*	-9	2*	0.5
CC(C)(C)c1[nH]nc2c1C(C1C=CCCC1)C(C#N)=C(N)O2 (stereo not given)	-14	48	36	13	0.5	0.6
O=C(COc1ccccc1F)Nc1ccc(S(=O)(=O)NCc2ccco2)cc1	3	53*	17	28	0.5	0.8
O=C(CN(C(=O)c1ccc(Cl)cc1)N1C(=O)C2CCCCC2C1=O)c1ccc(Cl)cc1 (stereo not given)	-1	8	6	0	0.9	0.9
CC(C(=O)NCc1ccccc1)N(CCN1CCOCC1)C(=O)c1snc(C(N)=O)c1N (stereo not given)	-20	-11	8	37	1.1	0.9
COC(=O)c1[nH]c2cc(OC)ccc2c1NC(=O)c1ccc2c(c1)OCO2	nt	10	-1	28	0.9	1
Cc1cccc(-c2nnc3n2N=C(c2ccccc2Br)CS3)c1	12	52*	85*	19	0.5	0.2
CCOc1ccc(S(=O)(=O)NCc2ccco2)cc1	3	10	22	-3	0.9	0.8
